Molecules are shown by their SMILES. Inconclusive results are not listed. A call without a number means that no potency is given here. Activity calls are given as the source filed them. The call rests on the fitted dose curve; in most records, active means well fitted inhibition curve with a large enough effect; inconclusive means small, poorly fitted or top-dose-only effect; inactive means flat fitted curve, though single readings scatter.

In one assay the test system is CP266. Kind of assay: qHTS profiling for inhibitors of Plasmodium falciparum proliferation (AID 504749). Further: nearly all actives have a fitted effect of over 60% in size. The settings on record: P. falciparum in erythrocytes, SYBR Green DNA, 72 h; series mostly up to 28.7 µM. The essentials:
(§1)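 Quantitative HTS: compounds pinned into medium, infected erythrocytes added (0.3% parasitemia, 2.5% hematocrit), 72 h culture at 37 C under 5% CO2. Saponin/Triton lysis with SYBR Green I, overnight RT, then fluorescence read.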
In general terms: Quantitative high-throughput screening tests each substance at several concentrations.
Consider `C#C[C@]1(O)CC[C@H]2[C@@H]3CCc4cc(OC)ccc4[C@H]3CC[C@@]21C`, for which the Potency result was “inactive”.
`Cc1cc(C)cc(OCC2CNC(=O)O2)c1` (stereo not drawn): the Potency entry is “inactive”.
As for `Cc1cc(NS(=O)(=O)c2ccc(N)cc2)nc(C)n1`, the Potency entry was “inactive”.
Same read-out and setting: the same measure for `FC(F)(F)C(F)(F)C(F)(F)C(F)(F)C(F)(F)C(F)(F)C(F)(F)C(F)(F)Br`: “inactive”; for `CC(=O)NC(=O)c1ccccc1O`: “inactive”; for `O=C(O)C(Cc1cc(I)c(O)c(I)c1)c1ccccc1` (stereo not drawn): “inactive”.
On the same count and under the same terms, the value for `O=C(O)c1ccc(S(=O)(=O)N(Cl)Cl)cc1` was “inactive”; that for `CC(=O)Nc1ccc(OCC(O)CNC(C)C)cc1` (stereo not drawn) was “inactive”.
Still for that read-out and setting: the same measure for `O=S(=O)(O)c1ccc(O)cc1`: “inactive”; for `C=C[C@@]1(C)CC(=O)[C@]2(O)[C@@]3(C)[C@@H](O)CCC(C)(C)[C@@H]3[C@H](O)[C@H](OC(C)=O)[C@@]2(C)O1`: “inactive”; for `CCC1Nc2cc(Cl)c(S(N)(=O)=O)cc2S(=O)(=O)N1` (stereo not drawn): “inactive”.
As for `CC(=O)OCC(=O)[C@H]1CC[C@H]2[C@@H]3CCC4=CC(=O)CC[C@]4(C)[C@H]3CC[C@]12C`, the Potency result is “inactive”.
On the same count and under the same terms, the value for `CC(C)Nc1cccnc1N1CCN(C(=O)c2cc3cc(NS(C)(=O)=O)ccc3[nH]2)CC1` was “inactive”.
In the case of `COc1cc(C(=O)NCc2ccc(OCCN(C)C)cc2)cc(OC)c1OC`, the Potency result is “inactive”.
On the same count and under the same terms, the value for `Nc1ccc(C(=O)NCC(=O)O)cc1` was “inactive”.
Same read-out and setting: the same measure for `CCC(CC)(CC(=O)Nc1cccc(/C=C/c2nc(C3CCC3)cs2)c1)C(=O)O`: “inactive”; for `CCCCCCCCCCCCCCCC(=O)O`: “inactive”.
Take `Nc1nc(N)c(-c2ccccc2)s1`: the Potency result is “inactive”.
On the same count and under the same terms, the same measure for `COc1ccc(C(=O)c2ccccc2O)c(O)c1`: “inactive”; for `C#C[C@]1(OC(C)=O)CC[C@H]2[C@@H]3CCC4=C/C(=N/O)CC[C@@H]4[C@H]3CC[C@@]21CC`: “inactive”; for `CCNC(=O)/C=C/c1cccc(Br)c1`: “inactive”.
Same read-out and setting: the same measure for `Cc1ccccc1OCC(O)CO` (stereo not drawn): “inactive”.
Same read-out and setting: the value for `CC(=O)NCCCCCC(=O)O` was “inactive”.
As to `c1ccc(CC2=NCCN2)cc1`, the Potency result was “inactive”.
Same read-out and setting: the same measure for `NS(=O)(=O)Cc1noc2ccccc12`: “inactive”; for `CCCN(CCC)S(=O)(=O)c1ccc(C(=O)O)cc1`: “inactive”.
The same measure, in the same setting: the same measure for `O=C(O)P(=O)(O)O`: “inactive”.
Still for that read-out and setting: the value for `CC[C@H](c1ccc(O)cc1)[C@@H](CC)c1ccc(O)cc1` was “inactive”; that for `CCCCC(CC)COC(=O)/C=C/c1ccc(OC)cc1` (stereo not drawn) was “inactive”; that for `CCOC(=O)c1ccc(N)cc1` was “inactive”.
With `OCc1ccccn1`, the Potency entry was “inactive”.
The same measure, in the same setting: the same measure for `CCCCc1cc2ccccc2c(OCCN(C)C)n1`: “inactive”; for `CC(C)Cn1cnc2c1c(=O)n(C)c(=O)n2C`: “inactive”; for `CCCCNC(=O)NS(=O)(=O)c1ccc(N)cc1`: “inactive”.
Still for that read-out and setting: the value for `O=C(O)Cc1csc(-c2ccc(Cl)cc2)n1` was “inactive”; that for `CC(=O)Nc1ncc([N+](=O)[O-])s1` was “inactive”.
In the case of `CCOc1cc(OCC)c(C(=O)CCC(=O)O)cc1OCC`, the Potency result was “inactive”.
Take `c1ccc(-c2nc[nH]c2-c2ccccc2)cc1`: the Potency result was “inactive”.
On the same count and under the same terms, the value for `Cn1c(=O)c2[nH]c(Br)nc2n(C)c1=O` was “inactive”.

A further assay deals with CP268. The assay is described as above. The settings on record: P. falciparum in erythrocytes, SYBR Green DNA, 72 h; series mostly up to 28.7 µM. The essentials: as §1
On to `C#C[C@]1(O)CC[C@H]2[C@@H]3CCc4cc(OC)ccc4[C@H]3CC[C@@]21C`, for which the Potency result was “inactive”.
In the case of `Cc1cc(C)cc(OCC2CNC(=O)O2)c1` (stereo not drawn), the Potency result was “inactive”.
On the same count and under the same terms, the value for `Cc1cc(NS(=O)(=O)c2ccc(N)cc2)nc(C)n1` was “inactive”; that for `FC(F)(F)C(F)(F)C(F)(F)C(F)(F)C(F)(F)C(F)(F)C(F)(F)C(F)(F)Br` was “inactive”.
Same read-out and setting: the value for `CC(=O)NC(=O)c1ccccc1O` was “inactive”; that for `O=C(O)C(Cc1cc(I)c(O)c(I)c1)c1ccccc1` (stereo not drawn) was “inactive”.
Regarding `O=C(O)c1ccc(S(=O)(=O)N(Cl)Cl)cc1`, the Potency entry is “inactive”.
On the same count and under the same terms, the value for `CC(=O)Nc1ccc(OCC(O)CNC(C)C)cc1` (stereo not drawn) was “inactive”; that for `O=S(=O)(O)c1ccc(O)cc1` was “inactive”.
Still for that read-out and setting: the same measure for `C=C[C@@]1(C)CC(=O)[C@]2(O)[C@@]3(C)[C@@H](O)CCC(C)(C)[C@@H]3[C@H](O)[C@H](OC(C)=O)[C@@]2(C)O1`: “inactive”; for `CCC1Nc2cc(Cl)c(S(N)(=O)=O)cc2S(=O)(=O)N1` (stereo not drawn): “inactive”; for `CC(=O)OCC(=O)[C@H]1CC[C@H]2[C@@H]3CCC4=CC(=O)CC[C@]4(C)[C@H]3CC[C@]12C`: “inactive”.
On the same count and under the same terms, the same measure for `CC(C)Nc1cccnc1N1CCN(C(=O)c2cc3cc(NS(C)(=O)=O)ccc3[nH]2)CC1`: “inactive”; for `COc1cc(C(=O)NCc2ccc(OCCN(C)C)cc2)cc(OC)c1OC`: “inactive”; for `Nc1ccc(C(=O)NCC(=O)O)cc1`: “inactive”.
As for `CCC(CC)(CC(=O)Nc1cccc(/C=C/c2nc(C3CCC3)cs2)c1)C(=O)O`, the Potency result was “inactive”.
The same measure, in the same setting: the same measure for `CCCCCCCCCCCCCCCC(=O)O`: “inactive”; for `Nc1nc(N)c(-c2ccccc2)s1`: “inactive”; for `COc1ccc(C(=O)c2ccccc2O)c(O)c1`: “inactive”.
Same read-out and setting: the same measure for `C#C[C@]1(OC(C)=O)CC[C@H]2[C@@H]3CCC4=C/C(=N/O)CC[C@@H]4[C@H]3CC[C@@]21CC`: “inactive”; for `CCNC(=O)/C=C/c1cccc(Br)c1`: “inactive”.
Same read-out and setting: the same measure for `Cc1ccccc1OCC(O)CO` (stereo not drawn): “inactive”.
`CC(=O)NCCCCCC(=O)O`: the Potency result was “inactive”.
Still for that read-out and setting: the same measure for `c1ccc(CC2=NCCN2)cc1`: “inactive”; for `NS(=O)(=O)Cc1noc2ccccc12`: “inactive”.
As to `CCCN(CCC)S(=O)(=O)c1ccc(C(=O)O)cc1`, the Potency entry was “inactive”.
Consider `O=C(O)P(=O)(O)O`, for which the Potency entry is “inactive”.
Same read-out and setting: the same measure for `CC[C@H](c1ccc(O)cc1)[C@@H](CC)c1ccc(O)cc1`: “inactive”; for `CCCCC(CC)COC(=O)/C=C/c1ccc(OC)cc1` (stereo not drawn): “inactive”; for `CCOC(=O)c1ccc(N)cc1`: “inactive”.
The same measure, in the same setting: the same measure for `OCc1ccccn1`: “inactive”.
Consider `CCCCc1cc2ccccc2c(OCCN(C)C)n1`, for which the Potency result is “inactive”.
Same read-out and setting: the same measure for `CC(C)Cn1cnc2c1c(=O)n(C)c(=O)n2C`: “inactive”; for `CCCCNC(=O)NS(=O)(=O)c1ccc(N)cc1`: “inactive”.
Same read-out and setting: the value for `O=C(O)Cc1csc(-c2ccc(Cl)cc2)n1` was “inactive”; that for `CC(=O)Nc1ncc([N+](=O)[O-])s1` was “inactive”; that for `CCOc1cc(OCC)c(C(=O)CCC(=O)O)cc1OCC` was “inactive”.
The same measure, in the same setting: the same measure for `c1ccc(-c2nc[nH]c2-c2ccccc2)cc1`: “inactive”; for `Cn1c(=O)c2[nH]c(Br)nc2n(C)c1=O`: “inactive”.

The values are drawn from PubChem BioAssay (NCATS).
